Laboratory results as given in PubChem BioAssay (NCI).
About 79,000 compounds went through this panel and 15% of them were active in at least one assay; those are over-represented in the sample as a whole. No stated cut-off is given here; in the data, active means growth inhibition above about 70%; inactive means the rest.

How the values were obtained:
[1] = NCI Yeast Anticancer Drug Screen. Data for the rad50 strain (AID 155);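 further: 0% = growth of vehicle-only cultures of the same strain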; conditions: S. cerevisiae rad50 strain growth inhibition; at 50.0 µM; active compounds read high
In short: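 Inhibition values express reduced yeast growth in compound-treated cultures relative to vehicle-treated controls.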

[2] = NCI Yeast Anticancer Drug Screen. Data for the mec2-1 strain (AID 157); conditions: S. cerevisiae mec2-1 strain, at 50.0 µM, active compounds read high
In short: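 Readout is yeast growth inhibition, normalised to vehicle-treated controls, in the mec2-1 strain exposed to compound.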

[3] = NCI Yeast Anticancer Drug Screen. Data for the sgs1 mgt1 strain (AID 161);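 further: 0% = growth of cultures given vehicle only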; conditions: S. cerevisiae sgs1 mgt1 strain, at 50.0 µM, active compounds read high
In short: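 Growth of a repair-deficient yeast mutant was monitored after compound treatment and expressed as inhibition relative to vehicle-treated cultures.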

[4] = NCI Yeast Anticancer Drug Screen. Data for the bub3 strain (AID 167); conditions: S. cerevisiae bub3 mutant strain, at 50.0 µM, active compounds read high
In short: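 Steps: expose the mutant yeast strain to compound; grow alongside vehicle-treated cultures; measure growth; express inhibition against the vehicle cultures.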

[5] = NCI Yeast Anticancer Drug Screen. Data for the mlh1 rad18 strain (AID 175); conditions: S. cerevisiae mlh1 rad18 strain growth inhibition; at 50.0 µM; active compounds read high
In short: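 Test agents were incubated with a yeast strain of defined genotype (DNA damage repair defect). Inhibition of growth was derived by comparison with vehicle-exposed cultures.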

[6] = NCI Yeast Anticancer Drug Screen. Data for the cln2 rad14 strain (AID 165);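 further: 0% = growth equal to vehicle treated cultures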; conditions: S. cerevisiae cln2 rad14 strain, at 50.0 µM, active compounds read high
In short: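 Relative to vehicle controls, growth inhibition of compound-treated cln2 rad14 yeast was recorded.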

Measured: growth inhibition

Clc1ccc2cc(Cl)c3ccccc3c2c1
inactive: [1] -17.4% | [2] -24.4% | [3] -16.4% | [4] 4.25% | [5] -0.05%

COC(=O)/C=C/c1ccc2c(c1)CCC2
inactive: [1] -35.5% | [2] -30.9% | [3] -13.8% | [4] 31.7% | [5] -1.35%

CCCCN=C=NCCC[N+](C)(C)C
inactive: [1] 0.4% | [2] 7.2% | [3] 0.9% | [4] 2.8% | [5] 8.2%

CC(C)C(NC(=O)C(Cc1ccccc1)NC(=O)[C@H]1CCC[C@H]1NC(=O)C(Cc1ccc(OC(C)(C)C)cc1)NC(=O)OC(C)(C)C)C(N)=O (stereo partly drawn)
inactive: [1] -11.2% | [2] -6.7% | [3] -15.8% | [4] -7.65% | [5] -0.2%

CCN(C(=N)C#N)c1ccccc1
inactive: [1] 29.8% | [2] 13.2% | [3] 10.1% | [4] 29.9% | [5] 27.1%

COC1=CC(=O)N/C1=C(\OC)c1ccccc1
inactive: [1] -24.5% | [2] -0.95% | [3] -7% | [4] -15.2% | [5] -5.2%

CCOC(=O)C1(C)OC1c1ccc([N+](=O)[O-])cc1 (stereo not drawn)
inactive: [1] -16.3% | [2] 5.45% | [3] -4.5% | [4] -9.85% | [5] -9.85%

COc1ccccc1NC(=O)/C(=C\n1c(=S)[nH]c2ccc([N+](=O)[O-])cc21)C(C)=O
inactive: [1] -9.7% | [2] -10.4% | [3] 2.55% | [4] 4.95% | [5] -4.15%

Cc1ccc(NC(=O)c2cc(S(=O)(=O)n3cc[nH]c3=O)c(S)cc2Cl)cc1
inactive: [1] 14.5% | [2] -5.85% | [3] 23.9% | [4] -4.75% | [5] 34%

Nc1nnc2nc(CC(=O)c3ccccc3[N+](=O)[O-])c(CC(=O)c3ccccc3[N+](=O)[O-])nn12
inactive: [1] 1% | [2] 6.05% | [3] 18.1% | [4] -27.4% | [5] 8.8%

CCOC(=O)N1Cc2cc3ccccc3nc2C1CC(=O)O (stereo not drawn)
inactive: [1] -14.8% | [2] 11.9% | [3] -3.6% | [5] -24.8%

O=[N+]([O-])c1ccc(Nc2ccc(Cl)cc2)c2nonc12
inactive: [1] -24.7% | [2] -7.9% | [3] 25.7% | [4] 8.85% | [5] 23.4%

CSC1(C)CC2C(CC1N1CCOCC1)C2(C)C (stereo not drawn)
inactive: [1] -28.4% | [2] -33.9% | [3] -41.6% | [4] -33.4% | [5] -26.2%

CC(=O)N(CCCc1ccccc1)C(C)(C)C
inactive: [1] 5.95% | [2] 5.3% | [3] -3.05% | [4] 2.25% | [5] 6.15%

CCc1ccccc1Cc1ccccc1
inactive: [1] 1.8% | [2] -4.75% | [3] -0.2% | [4] -1.55% | [5] 10.7%

Nc1ccc(N=Nc2ccncc2)c2ccccc12
inactive: [1] 31.7% | [2] 22.5% | [3] 4.1% | [4] 28% | [5] 19.7%

CSc1nc2ccc(N=Cc3ccccc3O)cc2s1
inactive: [1] -25.5% | [2] -8.25% | [3] -5.7% | [4] 17.7% | [5] -13.4%

COC(=O)/C=C1\SC(OC)(N(C)c2ccccc2)N(C)C1=O (stereo not drawn)
inactive: [1] -25.6% | [2] 9.6% | [3] 22.7% | [4] -0.8% | [5] 19.1%

COC(=O)Nc1ccc(C)cc1[N+](=O)[O-]
inactive: [1] 5.5% | [2] -8.75% | [3] -13.4% | [4] 6.4% | [5] -0.6%

Cc1ccccc1NC=O
inactive: [1] -26% | [2] -19.2% | [3] -44.5% | [4] -36.5% | [5] -13%

COc1c(NC(=O)c2ccc(C(=O)Nc3cccc([N+](=O)[O-])c3OC)cc2)cccc1[N+](=O)[O-]
inactive: [1] 22.3% | [2] -6.1% | [3] -9% | [4] -2.2% | [5] -1.3%

Cc1cccc(C(=O)OC(=O)c2cccc(C)c2)c1
inactive: [1] -3.85% | [2] -37% | [3] -9.75% | [4] -23.9% | [5] 10.3%

O=C(CCc1ccccc1)NC(=S)Nc1cc(C(F)(F)F)ccc1Cl
inactive: [1] 13.2% | [2] 14.2% | [3] 33.5% | [4] -8% | [5] 34.9%

O=C(O)c1ccncc1
inactive: [1] 12.2% | [2] -9.65% | [3] 8.1% | [4] -2.9% | [5] 17.9%

Oc1cccc(CCc2ccccn2)c1
inactive: [1] -2.45% | [2] 0.85% | [3] -11.3% | [4] -3.85% | [5] -4.05%

C=CCCCCCCCCCCCCCC
inactive: [1] -0.85% | [2] -2.3% | [3] -4% | [4] -7.5% | [5] 26.9%

O=C(NNC1=NCCN1Cc1ccccc1)c1cccc(Cl)c1
inactive: [1] -6.1% | [2] -25.4% | [3] 13.3% | [4] -0.8% | [5] 2.15%

CCCCCCn1c(=O)cc2n(c1=O)CCC2
inactive: [1] 30% | [2] 11.3% | [3] 22.1% | [5] -3.4%

CNCCS(=O)(=O)O
inactive: [1] 13.9% | [2] -3.05% | [3] 1.7% | [4] 13.6% | [5] 9.25%

CCOc1ccc(Nc2ccc3c(O)cc(S(=O)(=O)O)cc3c2)cc1
inactive: [1] 0.9% | [2] -7.35% | [3] -5.75% | [4] 38.5% | [5] 12.8%

CCOC(=O)/C(=N\O)C(C)(C)c1ccnc2ccccc12
inactive: [1] -4% | [2] 0.6% | [3] -10.9% | [4] -5% | [5] 4.7%

N#CC(C#N)=C1C=CC=CC=C1
inactive: [1] 14.2% | [2] 5% | [3] 0.85% | [4] 8.75% | [5] -4.4%

OC12CCCCCC1(N1CCOCC1)c1ccccc12 (stereo not drawn)
inactive: [1] -8.2% | [2] -11.7% | [3] -29.7% | [4] -37.2% | [5] -24.3%

O=c1[nH]c(Nc2ccccc2)nc2c1ncn2CC(O)CSCCO (stereo not drawn)
inactive: [1] 16.1% | [2] 13.2% | [3] 26.7% | [4] 10.4% | [5] -27.4%

CC(=O)CC1CCCCCC1
inactive: [1] 4.3% | [2] 4.3% | [3] 0.45% | [4] 2.1% | [5] 6.3%

CCOc1ccccc1NC(=O)CC(C)=O
inactive: [1] 14.3% | [2] 20.6% | [3] 22.2% | [4] 33.3% | [5] 10.4%

COc1cc(C(=O)NC2CCc3cc(OC)c(OC)c(OC)c3-c3ccc(OC)c(=O)cc32)cc(OC)c1OC (stereo not drawn)
inactive: [1] 26.4% | [2] -9.65% | [3] 3% | [4] 0.05% | [5] 5.35%

CCOC(=O)N1C=Cc2ccccc2C1C(=N)N (stereo not drawn)
inactive: [1] -20.2% | [2] -12.3% | [3] -11% | [4] -6.3% | [5] -13.6%

Cc1ccc(S(=O)(=O)OC(c2ccc(Cl)cc2)C(F)(F)F)cc1 (stereo not drawn)
inactive: [1] 7.55% | [2] -22.6% | [3] -0.55% | [4] 3.45% | [5] 17.8%

CCCCCCC(NC(C)=O)C(=O)O (stereo not drawn)
inactive: [1] 3.85% | [2] -4.7% | [3] 13.9% | [4] 4.3% | [5] 3.5%

COC(=O)C(N)C(C)C (stereo not drawn)
inactive: [1] 13.8% | [2] 9.15% | [6] -6.9% | [4] 4.55% | [5] 0.35%

CN(C)CCN1C(=O)c2c(c3cccn3c3c2cnn3-c2ccccc2)C1=O
inactive: [1] 36.8% | [2] 12.1% | [6] -43% | [4] 4.9% | [5] 32.6%

O=c1oc2ccc(Br)cc2cc1CCS
inactive: [1] 9.9% | [2] 21.2% | [6] 10.8% | [4] 9.55% | [5] -9.35%

C[P+]1(CCc2ccc(Cl)cc2)CC=CC1
inactive: [1] -4.15% | [2] 5.2% | [6] -18.9% | [4] 0.2% | [5] -3.95%
